# MITF primary: inhibitors of human MITF; AlphaScreen MITF homodimerization, bead proximity signal; O75030; inhibition, % at 2.6 µM; 0.91% of 650,000 active; in the data active means inhibition above about 50%;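 further: 0% = vehicle wells with protein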
# GPR151 ag: activates the human receptor GPR151 | 1% of 650,000 active | activation, % at 11.2 µM | PathHunter beta-arrestin GPR151 cells, luminescence; in the data active means activation above about 4.9%;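 further: 0% = median of compound wells and 100% = cells with positive control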
# Target sequence (Q8TDV0 whole entry, looked up): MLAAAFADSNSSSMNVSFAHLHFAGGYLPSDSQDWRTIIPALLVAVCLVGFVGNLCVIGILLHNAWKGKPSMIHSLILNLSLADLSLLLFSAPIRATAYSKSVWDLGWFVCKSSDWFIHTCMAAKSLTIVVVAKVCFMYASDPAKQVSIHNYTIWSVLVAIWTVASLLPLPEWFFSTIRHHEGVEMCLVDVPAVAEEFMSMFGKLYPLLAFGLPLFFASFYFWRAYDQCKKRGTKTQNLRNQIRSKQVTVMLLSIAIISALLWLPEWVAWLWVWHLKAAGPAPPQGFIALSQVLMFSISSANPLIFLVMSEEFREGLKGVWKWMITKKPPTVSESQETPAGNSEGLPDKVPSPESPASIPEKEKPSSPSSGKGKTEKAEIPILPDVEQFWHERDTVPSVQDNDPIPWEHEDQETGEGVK
# FBW7 act: human FBW7 E3 ligase activation, primary screen. Q969H0. AlphaScreen FBW7–phospho-cyclin E peptide binding, activator screen. normalized activity (activation), % at 26.1 µM. 0.13% of 650,000 active. AID 1259310; in the data active means normalized activity above about 1.9%;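 further: purified mutant Fbw7 with reduced substrate affinity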
# TEAD-YAP block: TEAD-YAP interaction inhibition; HEK-TIYL cells, TEAD-Gal4/YAP UAS-luciferase luminescence; inhibition, % at 9.12 µM; 1.4% of 640,000 active; in the data active means inhibition above about 32%;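 further: 0% = median of test compound wells and 100% = reference inhibitor wells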
# The depositor's hits bear a star. Sampled rows, rich in hits. Any-hit rate of the full collection: about 3.5%.
SMILES,MITF primary,GPR151 ag,FBW7 act,TEAD-YAP block
Cc1noc(C)c1COC(=O)Cc1coc2cc3c(cc12)CCC3,-9,3,0,2
Cc1ccc(C)c(N(CC(=O)Nc2cccc(Cl)c2C)S(=O)(=O)c2ccccc2)c1,-9,0,0,-1
COc1ccc(-c2cn3nc(N4CCCC(C(=O)N5CCCCCC5)C4)sc3n2)cc1 (centres undefined),7,1,0,45*
CCOC(=O)c1[nH]c2c(c1C)C(=O)CC(c1ccco1)C2 (centres undefined),21,2,0,58*
O=C1CCCN1CCCNc1nc(-c2ccccc2)nc2c1ncn2-c1ccsc1,10,1,0,30
CCN1C(=O)C(=Cc2ccc(-c3cccc(C(=O)O)c3)o2)C(=O)N(CC)C1=S,47,-1,0,0
O=C(NCc1nc2ccccc2[nH]1)c1ccnc(-c2ccc(N3CCOCC3)nc2)c1,6,-2,0,32*
N[C@H](Cc1ccc(Cl)cc1)c1nc2ncc(-c3ccncc3)cc2[nH]1,14,-1,-1,21
CCOCCCNC(=O)/C(C#N)=C/c1c(Oc2ccccc2C)nc2c(C)cccn2c1=O,4,0,0,32*
COCCNc1c(-c2ccc(O)cc2O)nc2cnccn12,1,1,0,-5
O=[N+]([O-])c1ccc(N2CCN(S(=O)(=O)c3ccc(Cl)cc3)CC2)cc1NCCOc1ccccc1,-17,0,0,-1
Cc1ccc(C(=O)NN=C2CCN(C)CC2)cc1,-20,0,0,-10
Fc1ccc(-c2cnc3ccc(NCc4ccccn4)nn23)cc1,-6,0,-1,51*
Cc1cccc(NC(=O)c2cc3c(cc2Cl)N2CCCCCC2=NS3(=O)=O)c1C,9,0,0,-2
Cc1cc(C)c(S(=O)(=O)N2CCCC2CNC(=O)c2ccccc2)c(C)c1 (centres undefined),17,-3,1,-10
CC(=O)Nc1cccc(-c2cnc(NCc3cccc(Cl)c3)c3nccn23)c1,-9,0,-1,69*
O=C(NC1CC1)c1ccc(-c2nc(NCc3nc4ccccc4[nH]3)c3ncn(C4CCCCC4)c3n2)cc1,5,-1,0,45*
Clc1cccc(-c2cnn3c(N4CCOCC4)ccnc23)c1,18,-2,0,77*
Oc1c(C(Nc2cccc(C(F)(F)F)c2)c2ccccn2)ccc2cccnc12 (centres undefined),51*,3,-1,27
Nc1ncc(-c2cccc3ncccc23)nc1NCc1ccccc1,21,1,1,48*
CCCCNS(=O)(=O)c1ccc(OCC(=O)Nc2cccc(Cl)c2C)cc1,-1,2,0,2
CCC(c1nnnn1Cc1cccs1)N1CCN(C)CC1 (centres undefined),7,0,0,-2
CC1CCCN(c2csc3ccccc3c2=O)C1 (centres undefined),18,1,1.9*,-2
CCN(CC)C(=O)CSc1cn(CC(=O)N(C(C)C)C(C)C)c2ccccc12,11,-2,0,-8
CCN(CC)CCNS(=O)(=O)c1ccc(Cl)c([N+](=O)[O-])c1,12,0,0,-5
SMILES,MITF primary,GPR151 ag,FBW7 act,TEAD-YAP block
Cc1cc(NC(=O)C(=O)NCc2ccccc2Cl)no1,19,-1,0,4
COc1cc(Br)c(CN2CCCN(C)CC2)cc1OC,11,1,1,4
Cc1ccc(NC2C=CS(=O)(=O)C2)cc1C (centres undefined),7,-3,0,33*
COc1ccc(CC(=O)Nc2sc(C(=O)Nc3ccccc3OC)c(C)c2C#N)cc1,7,-1,2,-1
O=C(CSc1nc2c(c(=O)n1CCc1ccccc1)SCC2)Nc1ccccc1F,10,2,0,1
CCC1=NN2C(=N)/C(=C/c3ccc(OC(C)c4ccccc4)cc3)C(=O)N=C2S1 (centres undefined),-16,2,0,5
COCCn1c(C)cc(C(=O)COC(=O)c2ccc[nH]c2=O)c1C,2,0,0,62*
COc1ccc(-n2ncc3c(N(C)C4CCCCC4)ncnc32)cc1,-3,2,0,93*
CCOC(=O)c1ccc2c(c1)[C@@H]1C=CC[C@@H]1[C@H](c1ccc(C(=O)O)cc1)N2,52*,-1,-1,7
COc1ccc(/C=N/NC(=O)c2cc(C(C)(C)C)[nH]n2)cc1O,0,1,0,-3
CCn1c2ccccc2c2cc(NC(=O)COc3cc(=O)n(C)c4ccccc34)ccc21,6,-1,0,-13
NC1=NC(=O)/C(=C\c2ccc(-c3cccc(C(=O)O)c3)o2)S1,58*,-1,1,44*
